# Measured values as given in publication PMC5540273 (PLoS ONE, 2017).
# Where two headings read alike, the source gives them in different places.
# Key:
# [1] = test system: CAMK1; conditions: concentration: 1 μM,replicates: in singlicate; n = 1
# [2] = test system: CAMK2A; conditions: concentration: 1 μM,replicates: in singlicate; n = 1
# [3] = test system: CAMK2B; conditions: concentration: 1 μM,replicates: in singlicate; n = 1
# [4] = test system: CAMK2D; conditions: concentration: 1 μM,replicates: in singlicate; n = 1
# [5] = test system: CAMK2G; conditions: concentration: 1 μM,replicates: in singlicate; n = 1
# [6] = test system: CAMK4; conditions: concentration: 1 μM,replicates: in singlicate; n = 1
# [7] = test system: CAMKK1; conditions: concentration: 1 μM,replicates: in singlicate; n = 1
# [8] = test system: CAMKK2; conditions: concentration: 1 μM,replicates: in singlicate; n = 1
# [9] = test system: CASK; conditions: concentration: 1 μM,replicates: in singlicate; n = 1
# [10] = test system: T1, CDC2L1; conditions: concentration: 1 μM,replicates: in singlicate; n = 1
# T1 construct: gene CDK11B
# [11] = test system: CDC2L2; conditions: concentration: 1 μM,replicates: in singlicate; n = 1
# [12] = test system: T2, CDC2L5; conditions: n = 1
# T2 construct: gene CDK13
# [13] = test system: T3, CDK11; conditions: concentration: 1 μM,replicates: in singlicate; n = 1
# T3 construct: gene CDK19
# [14] = test system: CDK2; conditions: concentration: 1 μM,replicates: in singlicate; n = 1
# [15] = test system: CDK3; conditions: concentration: 1 μM,replicates: in singlicate; n = 1
# [16] = test system: CDK4-cyclinD1; conditions: n = 1
# [17] = test system: CDK4-cyclinD3; conditions: n = 1
# [18] = test system: CDK4; conditions: n = 1
# [19] = test system: CDK5; conditions: concentration: 1 μM,replicates: in singlicate; n = 1
# [20] = test system: CDK7; conditions: concentration: 1 μM,replicates: in singlicate; n = 1
# [21] = concentration: 1 μM,replicates: in singlicate
# 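Also: KINOMEscan kinase panel screen.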
smiles,measurement,setting,value
Cl.c1ccc(Oc2ccc(Nc3ccnc4cc(-c5ccc(CN6CCNCC6)o5)ccc34)cc2)nc1 [GW567142],%Inh,[1],29%
same,%Inh,[2],0%
same,%Inh,[3],0%
same,%Inh,[4],3%
same,%Inh,[5],0%
same,%Inh,[6],0%
same,%Inh,[7],0%
same,%Inh,[8],0%
same,%Inh,[9],0%
same,%Inh,[10],0%
same,%Inh,[11],16%
same,%Inh,[12]; [21],0%
same,%Inh,[13],10%
same,%Inh,[14],0%
same,%Inh,[15],0%
same,%Inh,[16]; [21],0%
same,%Inh,[17]; [21],0%
same,%Inh,[18]; [21],14%
same,%Inh,[19],0%
same,%Inh,[20],52%
COc1cccc(OC)c1C(=O)Nc1cccc(-c2nn3ccccc3c2-c2ccnc(Nc3cccc(F)c3)n2)c1 [GSK361065],%Inh,[1],19%
same,%Inh,[2],27%
same,%Inh,[3],6%
same,%Inh,[4],0%
same,%Inh,[5],0%
same,%Inh,[6],0%
same,%Inh,[7],4%
same,%Inh,[8],0%
same,%Inh,[9],15%
same,%Inh,[10],0%
same,%Inh,[11],0%
same,%Inh,[12]; 1 µM,1%
same,%Inh,[13],0%
same,%Inh,[14],0%
same,%Inh,[15],0%
same,%Inh,[16]; 1 µM,0%
same,%Inh,[17]; 1 µM,7%
same,%Inh,[18]; 1 µM,0%
same,%Inh,[19],21%
same,%Inh,[20],22%
CN(c1ccc2c(c1)nc(NCc1ccc(F)cc1)n2C)c1ccnc(Nc2ccc(CS(C)(=O)=O)cc2)n1.Cl [GW813244],%Inh,[1],0%
same,%Inh,[2],0%
same,%Inh,[3],0%
same,%Inh,[4],0%
same,%Inh,[5],1%
same,%Inh,[6],0%
same,%Inh,[7],0%
same,%Inh,[8],6%
same,%Inh,[9],15%
same,%Inh,[10],94.5%
same,%Inh,[11],92.6%
same,%Inh,[12]; [21],0%
same,%Inh,[13],26%
same,%Inh,[14],5%
same,%Inh,[15],6%
same,%Inh,[16]; [21],0%
same,%Inh,[17]; [21],10%
same,%Inh,[18]; [21],22%
same,%Inh,[19],0%
same,%Inh,[20],31%
Cn1ccc2ncnc(Oc3ccc(NC(=O)Nc4cc(C(C)(C)C)on4)c(Cl)c3)c21,%Inh,[1],17%
same,%Inh,[2],100%
same,%Inh,[3],100%
same,%Inh,[4],4%
same,%Inh,[5],14%
same,%Inh,[6],0%
same,%Inh,[7],6%
same,%Inh,[8],22%
same,%Inh,[9],0%
same,%Inh,[10],0%
same,%Inh,[11],4%
same,%Inh,[12]; [21],26%
same,%Inh,[13],100%
same,%Inh,[14],12%
same,%Inh,[15],2%
same,%Inh,[16]; [21],0%
same,%Inh,[17]; [21],2%
same,%Inh,[18]; [21],2%
same,%Inh,[19],0%
same,%Inh,[20],55%
O=C(Nc1cccc(Oc2ccc3nccn3n2)c1)Nc1cccc(C(F)(F)F)c1,%Inh,[1],5%
same,%Inh,[2],0%
same,%Inh,[3],0%
same,%Inh,[4],0%
same,%Inh,[5],0%
same,%Inh,[6],0%
same,%Inh,[7],5%
same,%Inh,[8],0%
same,%Inh,[9],26%
same,%Inh,[10],1%
same,%Inh,[11],6%
same,%Inh,[12]; [21],13%
same,%Inh,[13],98.7%
same,%Inh,[14],0%
same,%Inh,[15],32%
same,%Inh,[16]; [21],33%
same,%Inh,[17]; [21],0%
same,%Inh,[18]; [21],0%
same,%Inh,[19],0%
same,%Inh,[20],0%
CN(c1cccc(CNc2nc(Nc3ccc4c(c3)CC(=O)N4)ncc2C(F)(F)F)c1)S(C)(=O)=O,%Inh,[1],0%
same,%Inh,[2],0%
same,%Inh,[3],0%
same,%Inh,[4],7%
same,%Inh,[5],0%
same,%Inh,[6],0%
same,%Inh,[7],15%
same,%Inh,[8],16%
same,%Inh,[9],7%
same,%Inh,[10],0%
same,%Inh,[11],7%
same,%Inh,[12]; [21],0%
same,%Inh,[13],0%
same,%Inh,[14],6%
same,%Inh,[15],22%
same,%Inh,[16]; [21],22%
same,%Inh,[17]; [21],0%
same,%Inh,[18]; [21],0%
same,%Inh,[19],31%
same,%Inh,[20],53%
CC(=O)c1c(-c2ccncc2)[nH]c(-c2ccncc2)c1C [GW493036],%Inh,[1],26%
same,%Inh,[2],0%
same,%Inh,[3],0%
same,%Inh,[4],0%
same,%Inh,[5],0%
same,%Inh,[6],0%
same,%Inh,[7],0%
same,%Inh,[8],0%
same,%Inh,[9],25%
same,%Inh,[10],0%
same,%Inh,[11],4%
same,%Inh,[12]; [21],0%
same,%Inh,[13],13%
same,%Inh,[14],31%
same,%Inh,[15],53%
same,%Inh,[16]; [21],0%
same,%Inh,[17]; [21],38%
same,%Inh,[18]; [21],0%
same,%Inh,[19],0%
same,%Inh,[20],96.2%
FC(F)(F)c1cc(Br)cc(Nc2nccc(-c3cnn4ncccc34)n2)c1 [GW810578],%Inh,[1],23%
same,%Inh,[2],0%
same,%Inh,[3],6%
same,%Inh,[4],21%
same,%Inh,[5],28%
same,%Inh,[6],0%
same,%Inh,[7],45%
same,%Inh,[8],59%
same,%Inh,[9],22%
same,%Inh,[10],0%
same,%Inh,[11],7%
same,%Inh,[12]; [21],0%
same,%Inh,[13],0%
same,%Inh,[14],39%
same,%Inh,[15],73%
same,%Inh,[16]; [21],16%
same,%Inh,[17]; [21],52%
same,%Inh,[18]; [21],8%
same,%Inh,[19],37%
same,%Inh,[20],98.9%
Nc1nccc(-c2ccc3c(N)n[nH]c3c2)n1 [GSK1034945],%Inh,[1],11%
same,%Inh,[2],0%
same,%Inh,[3],5%
same,%Inh,[4],0%
same,%Inh,[5],0%
same,%Inh,[6],0%
same,%Inh,[7],1%
same,%Inh,[8],8%
same,%Inh,[9],6%
same,%Inh,[10],0%
same,%Inh,[11],4%
same,%Inh,[12]; [21],0%
same,%Inh,[13],37%
same,%Inh,[14],0%
same,%Inh,[15],13%
same,%Inh,[16]; [21],0%
same,%Inh,[17]; [21],0%
same,%Inh,[18]; [21],1%
same,%Inh,[19],0%
same,%Inh,[20],0%
Cc1nnc(-c2ccc3occ(-c4ccc(S(C)=O)cc4)c3n2)o1 (centres unmarked),%Inh,[1],3%
same,%Inh,[2],0%
same,%Inh,[3],0%
same,%Inh,[4],0%
same,%Inh,[5],0%
same,%Inh,[6],0%
same,%Inh,[7],6%
same,%Inh,[8],11%
same,%Inh,[9],0%
same,%Inh,[10],0%
same,%Inh,[11],0%
same,%Inh,[12]; [21],0%
same,%Inh,[13],0%
same,%Inh,[14],6%
same,%Inh,[15],0%
same,%Inh,[16]; [21],0%
same,%Inh,[17]; [21],0%
same,%Inh,[18]; [21],0%
same,%Inh,[19],0%
same,%Inh,[20],0%
